Reference: ChEMBL document CHEMBL3988442, “University of Dundee, Small-Polar-MMV Screening Library” (2021)
Among all 48,000 compounds or so, about 13,000 (27%) showed an effect of 50% or more. This is one part of the list.

What follows are compounds tested on Wolbachia pipientis (assay: Anti-Wolbachia Cell-Based Screen). Conditions: 5 µM.
Type: functional
Parameters: scale not given: in the data most compounds retested in dose-response had high values

SMILES	Percent Effect [%]
c1nc(NCC2(N3CCOCC3)CCSC2)c2sccc2n1 (configuration not stated)	-18.02
C1CC(NCc2nc(C3CC3)no2)CN(Cc2noc(C3CC3)n2)C1 (configuration not stated)	4.824
CC(C(=O)N1CCCN(c2ncccc2C#N)CC1)n1cccn1 (configuration not stated)	0.5745
COCCn1c2c(ccc1=O)CCN(C(=O)NC1CC1)CC2	105.3
Cl.Cn1nc(C2CCN(C(=O)Cc3ccsc3)CC2)c2cccnc21	115.7
CNC(=O)CN1C(=O)CN(C(=O)COC)CCC(OC)c2ccccc21 (configuration not stated)	121.9
CCCc1ncc(CN(CCOC)Cc2cccs2)cn1	-13.63
CC(C)OCCNC(=O)C1CCC(=O)N(C2CCCC2)C1 (configuration not stated)	-13.5
Cn1cc(CNC[C@H]2Cn3ccnc3CO2)c2ccccc21	-9.127
Cn1ccc(NCc2cc3cc(F)ccc3o2)n1	107
Cc1cnc(N2CC[C@@]3(O)CCCC[C@H]3C2)nc1-c1ccnn1C	-8.985
NC(=O)NC(CC(=O)N1CCc2sccc2C1)c1cccc(Br)c1 (configuration not stated)	93.59
NC(=O)CN1C(=O)CO[C@H]2CN(Cc3ccccc3)C[C@H]21	-7.855
Cc1cc(C)n(CC2CCCN2C(=O)c2ccc(N(C)C)nn2)n1 (configuration not stated)	107
CC(C)=CCCC1(C)C=Cc2c(cc(C)n(CC(=O)O)c2=O)O1 (configuration not stated)	107.4
CC(C)N(CC(N)=O)Cc1cccc(C(F)(F)F)c1	-6.914
Cc1nc(CN2CCCC(c3cc(C(N)=O)[nH]n3)C2)oc1C (configuration not stated)	110.2
Cn1ccnc1CN(CCO)C(=O)c1cc2ccccc2o1	4.663
CNC(=O)[C@H]1C[C@@H]2CN(C(=O)c3cccnc3)C[C@@H]2N1S(C)(=O)=O.O=C(O)C(F)(F)F	86.97
Cc1cnn(CC2CCCN2C(=O)c2cn(C)c3ccccc23)c1 (configuration not stated)	141.3
Cc1noc([C@@H]2C[C@@H]3CCN(CC4CC4)C[C@H]3O2)n1.O=C(O)C(F)(F)F	-0.5641
CCCNC(=O)Cn1cc(-c2ccccc2)cn1	1.367
COc1ccc2nc(C3CC3)cc(C(=O)NCc3ncnn3C)c2c1	-9.156
Cc1ccc(CNC2(Cc3cc(C(C)(C)O)on3)COC2)o1	-11.3
CC(C)N1CCCC2(CCN(C(=O)CCCn3cccn3)C2)C1=O (configuration not stated)	-14.27
Cc1nc(N2CCOCC2)nc2c1COCC21CCN(CC(C)C)C1 (configuration not stated)	0.306

SMILES	Percent Effect [%]
O=C1CO[C@H]2CN(Cc3ccc(C(F)(F)F)cc3)C[C@H]2N1	-16.85
Cc1nc(CN2CCCCC2Cn2cncn2)nc2ccccc12 (configuration not stated)	1.919
Cc1nc(-c2cnn(C)c2)nc2c1CN(C(=O)c1cccn1C)CC2	-11.99
CCC(CO)N(Cc1ccccn1)Cc1ccc(-c2ccn[nH]2)s1 (configuration not stated)	0.2436
Cc1ncc(CNCC(=O)NCC(F)(F)F)n1-c1ccccc1	-11.81
OC1CCN(CCNc2ncc3c(n2)CCN3c2ccccc2)CC1	0.6072
Cc1cc(NC(=O)NCC(C(C)C)N2CCOCC2)n(C)n1 (configuration not stated)	115.8
c1cncc(COCC2CN(Cc3ccsc3)Cc3ccnn3C2)c1 (configuration not stated)	-8.281
CN(C)CCN1C(=O)CCC12CCCN(C(=O)c1cccnc1)CC2.O=C(O)C(F)(F)F.O=C(O)C(F)(F)F (configuration not stated)	104.4
Cc1cc(C2CCC2)nc(N2CCN(Cc3nccn3C)CC2)n1	-10.5
Cc1nc(CN2CCCCC2Cn2cccn2)nc2ccccc12 (configuration not stated)	-7.431
N#Cc1nccnc1NC1CCN(c2ccccc2Br)C1 (configuration not stated)	-11.54
Cc1occc1CNC(=O)C1CCCN1C(=O)C1CC1 (configuration not stated)	-6.321
COC(=O)c1sccc1S(=O)(=O)NCCC(O)c1ccoc1 (configuration not stated)	6.712
O=C(CCn1cccn1)N1CCC(c2nnc(-c3ccccn3)o2)CC1	80.52
CN(C)S(=O)(=O)N1CCC(OCCCc2ccccc2)C1 (configuration not stated)	-12.64
CN1CC2(COCCN(c3ncccn3)C2)OCC1=O (configuration not stated)	-2.048
COc1cc(Nc2c(C#N)c(=O)n(C)c(=O)n2C)cc(OC)c1	0.2169
CCN(CC(=O)NC(C)C)C(=O)c1csc(Cc2ccccc2)n1	-19.99
Cc1noc([C@H]2C[C@H]3OCC[C@H]3N(S(=O)(=O)C3CC3)C2)n1	5.212
O=C1Nc2ccccc2/C1=C1\CCCCCN1	122.1
CCCNCc1cn(C)nc1-c1cccnc1.Cl	13.76
COc1cc(C)cc(C(C(=O)O)N(C)Cc2cnn(C)c2)c1OC (configuration not stated)	-13.95
CCOCc1ccccc1NC(=O)NCC(C)(O)c1cccs1 (configuration not stated)	-8.36
COc1cccc(Nc2nc(C3CCNCC3)c3ccccn23)c1.Cl	85.66
Cc1ccc(CN2C[C@H](OCCN(C)C)[C@H]3COC[C@H]32)o1.O=C(O)C(F)(F)F.O=C(O)C(F)(F)F	118.1

SMILES	Percent Effect [%]
O=C1CC2(CCCCC2)CC(=O)N1CC(O)COCc1ccc(Cl)cc1 (configuration not stated)	-11.1
COCc1ccccc1C(=O)NS(=O)(=O)CCCC#N	-8.648
CC(C)CC(=O)Nc1cc(C(=O)N(C)C(C)C)ccc1Cl	-13.72
Cc1nn(C)cc1-c1ccnc(N2CCN(c3cnccn3)CC2)n1	17.52
O=C(NCc1ccccc1CO)Nc1ccc2c(c1)CCC2	-12.78
CN(C)c1nccc(N(C)C2CCCCC2)n1	-7.043
COCCOc1ncccc1C(=O)N(C)c1ccc(OC)c(OC)c1	-8.68
COCCNC(=O)c1cc(F)ccc1NS(C)(=O)=O	-6.492
COCc1noc(Cn2c(C3CC3)nc3ccccc32)n1	95.56
Cc1ncccc1OC1(C(=O)NCCNc2ccccc2)CCNCC1	-10.51
COCC(=O)N1CCN(C)C(=O)C(Cc2ccc(-c3cccs3)cc2)C1 (configuration not stated)	126.7
Cc1ccc(Nc2ncnc3c2CCN(CC2CCOC2)CC3)cc1.O=C(O)C(F)(F)F (configuration not stated)	-7.327
CC(Nc1cccc(COCc2ccco2)c1)C(=O)NC(N)=O (configuration not stated)	118
COCCN(C)C[C@@H]1CCC[C@@H]2CN(c3ncccn3)C[C@@H]21.O=C(O)C(F)(F)F	-1.943
CC(=O)NC(C(=O)N1CCn2cncc2C1)C(C)C (configuration not stated)	3.291
CCn1nc(CC(C)C)cc1C(=O)N1CC(N2CCCCC2C)C1 (configuration not stated)	1.245
c1cnn(CC2CCCN2c2ncnc3sccc23)c1 (configuration not stated)	-19.57
CCC1=N[C@@]2(CC[C@@H]3CN(CC(C)C)C[C@@H]32)C(=O)N1.O=C(O)C(F)(F)F	-10.58
CC(C)n1c(C(=O)N2CCCC2)nc2c1CCN(C)C2.O=C(O)C(F)(F)F	-17.76
CC(C)NC(=O)Nc1ccccc1CN1CCOCC1	8.436
NC(=O)C(NC(=O)CSCc1ccc(Cl)s1)c1ccccc1 (configuration not stated)	12.02
CN1C[C@H]2CN(C(=O)c3ccc4c(c3)OCO4)CCN2C1=O	3.165
CN(C(=O)CCOc1ccccc1)C1CCN(CC2CCOC2)CC1 (configuration not stated)	-10.27
CCCc1nc(CN2CCCC2Cn2cncn2)cs1 (configuration not stated)	0.1257
CCN1CCC2(CC1)CC(NC(=O)c1ccnnc1)c1ccccc12.O=C(O)C(F)(F)F (configuration not stated)	-6.669
COc1cc(CNCc2c(C)nn(C)c2N(C)C)ccn1	-5.351

SMILES	Percent Effect [%]
CNC(=O)CCCNCc1c(C)nn(CC(C)C)c1N(C)C	0.5097
CN(C)C[C@H]1CC[C@@H](Cc2ccc3c(cnn3C)c2)O1	15.72
COc1cccc(CN2CCN(CC(C)C)C(=O)C2C)c1O (configuration not stated)	-13.51
Cc1cc(C(=O)N2CCN[C@H](C)C2)c2ccc(F)cc2n1	95.19
O=C(NC1CC1)[C@@H]1CCO[C@@H]2CCN(CCc3ccccc3)C[C@@H]21.O=C(O)C(F)(F)F	121.8
Cc1nc(CN2C(=O)CCC23CCN(c2ncccn2)CC3)cs1.O=C(O)C(F)(F)F	11.75
Cc1n[nH]c(C)c1CCC(=O)NCC1CCOc2ccccc2C1 (configuration not stated)	-7.064
COc1nonc1NCn1nc(C)cc1C	152
Cc1cnn(C2CN(Cc3noc(-c4ccccc4)n3)C2)c1	6.311
Cc1cc(-c2cnc(N(C)C)nc2C2CCCCN2C(=O)C2CC2)on1 (configuration not stated)	124.3
COc1cccc(C2CCCN2C(=O)c2ccc(=O)n(C)c2)c1 (configuration not stated)	0.747
O=C1NCCCCC1NC(=O)N1CCCc2cc(F)ccc21 (configuration not stated)	-6.196
Cc1csc(C(Cc2ccsc2)NC(=O)C2CCN(S(C)(=O)=O)CC2)n1 (configuration not stated)	94.26
COC(=O)c1ccccc1C(=O)N(CCN(C)C)Cc1sccc1C	-10.61
O=C(NC1CCN(c2ccccc2OC(F)F)C1)c1c[nH]nn1 (configuration not stated)	107.7
CCOc1cccc2c1OCC(=O)N(c1ccc3c(c1)OCCO3)C2	123.7
Cn1ccc(CNC(=O)Nc2ccc(S(=O)(=O)C(F)F)cc2)c1	-20.88
Clc1cnccc1N1CCCC2(CCCOC2)C1 (configuration not stated)	-10.01
Cc1cnn(CC2CCCCN2C(=O)c2ccc(N(C)C)nc2)c1 (configuration not stated)	89.91
CC(C)c1cccc(N2CCCC3(CCC(=O)N(C4CC4)C3)C2)n1 (configuration not stated)	105.3
O=C(c1cccs1)N1CC[C@@H]2[C@H]1CCC(=O)N2c1ccccc1	4.251
COCCn1c2c(ccc1=O)CCN(Cc1ccoc1)CC2	106.6
O=C(c1cnc(C2CC2)s1)N1CCCC1Cn1cccn1 (configuration not stated)	124.9
Cc1ccc(F)c(OC2(C(=O)O)CCN(C(=O)C3CCCC3)CC2)c1	-29.08
